Assay outcomes deposited in PubChem BioAssay by several laboratories.
DUSP3 inh – VHR1 phosphatase inhibitors, primary screen, biochemical, absorbance, uHTS | Dual specificity protein phosphatase 3 (Homo sapiens), P51452 | recombinant VHR phosphatase, pNPP absorbance | inhibition, % at 13.3 µM | 290,000 tested, 0.52% active | AID 1654, 2009; in the data active = inhibition above about 50%
Mtb hypoxia rep – PubChem AID 1159583 | M. tuberculosis hypoxia-regulated fluorescent reporter, fluorescence | fluorescence inhibition, % (no concentration beside the values) | 300,000 tested, 0.1% active; in the data active = fluorescence inhibition mostly above about 23%, no sharp cut-off; inactive = mostly below about 17%
GDH-TPI counter – GDH-TPI coupling enzyme inhibitors, primary screen, artefact control for M. tuberculosis FBA inhibitor project, biochemical, absorbance, full deck. GDH-TPI coupled enzyme counterscreen, NADH absorbance. inhibition, % at 4.8 µM. 360,000 tested, 1.2% active. AID 588335, 2011; in the data active = inhibition above about 30%;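 also: 0% = DMSO wells and 100% = wells lacking the enzyme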
Mtb betalactam – beta-lactam sensitization of Mtb H37Rv, H37Rv; M. tuberculosis H37Rv growth with meropenem, percent inhibition; AID 434955, 2010; inhibition, % at 25 µM; 330,000 tested, 0.27% active; call rule not given here;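 also: growth measured after seven days incubation then overnight dye step; 0% = bacteria only wells and 100% = bacteria with antibiotic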
Mtb FBA inh – Mtb FBA enzyme inhibitors, primary screen, biochemical, fluorescence, strain H37Rv; purified M. tuberculosis FBA, fluorescence read-out; Fructose-bisphosphate aldolase (Mycobacterium tuberculosis (strain ATCC 25618 / H37Rv)), …; inhibition, % at 1 µM; 360,000 tested, 2.3% active; in the data active = inhibition above about 27%;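 also: 0% = vehicle and 100% = reference inhibitor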
Target sequence (P9WQA3 whole entry, looked up): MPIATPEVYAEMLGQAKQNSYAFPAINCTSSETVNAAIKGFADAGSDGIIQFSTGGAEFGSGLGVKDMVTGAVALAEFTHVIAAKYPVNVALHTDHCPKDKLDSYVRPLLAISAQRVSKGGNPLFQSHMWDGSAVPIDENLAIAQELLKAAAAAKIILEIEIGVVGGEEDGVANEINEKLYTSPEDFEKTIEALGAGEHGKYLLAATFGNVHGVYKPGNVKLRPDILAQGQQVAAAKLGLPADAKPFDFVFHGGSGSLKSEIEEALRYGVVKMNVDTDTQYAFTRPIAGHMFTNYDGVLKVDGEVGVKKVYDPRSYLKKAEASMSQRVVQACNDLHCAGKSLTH
Starred values were filed as active, the others as inactive; ? = inconclusive; / = no result shown; + = active, no number. Hits are enriched below; roughly 3.6% of the tested compounds scored in any of these assays.

SMILES	DUSP3 inh	Mtb hypoxia rep	GDH-TPI counter	Mtb betalactam	Mtb FBA inh
Cn1cc(/C=N/NC(=O)c2ccccc2O)c2ccccc21	-41.0	/	58.7*	23.4	2.1
O=C(Nc1ccccn1)c1ccc(Br)s1	55.0*	11.7	-1.4	4.2	0.8
O=C(Nc1nc2nccc(-c3ccccc3)n2n1)C(Cl)(Cl)Cl	-2.2	-4.2	20.9	-0.5	172.8*
CCCN(CCC)S(=O)(=O)c1cccc(C(=O)Nc2ccc3c(c2)OCO3)c1	51.9*	-0.5	7.9	-2.9	-0.1
CC1(C)CC(NC(=O)Cc2ccc(Cl)cc2)CC(C)(C)N1	53.3*	1.7	1.4	-4.1	0.9
COC(=O)C1=C(c2ccc(OC(F)(F)F)cc2)CC2CCC1N2C(=O)NCCOc1ccccc1 (stereo unspecified)	/	-10.9	/	/	/
Cc1nc2scc(C)n2c(=O)c1S(=O)(=O)N1CCN(c2ccccc2)CC1	20.4	1.3	20.8	2.2	-0.4
COc1cc(NC(=O)c2ccc3c(c2)OCO3)ccc1NC(=O)c1ccco1	26.4	/	41.8*	-1.8	0.0
Nc1ccc(-c2nc3ccc(N)cc3s2)cc1	26.3	-6.6	47.4*	15.6	+
C=CC1=C(C(=O)O)N2C(=O)C(NC(=O)C(=NOCC(=O)O)c3csc(N)n3)C2SC1 (stereo unspecified)	/	19.3	/	/	/
Cc1nc(N2CCN(C)CC2)c2c(C)c(C(=O)Nc3ccc(F)cc3)sc2n1	54.6*	24.4	12.4	-14.1	1.8
CC12CCC(C(=O)N(CSC(=S)NN=Cc3ccccc3)C1=O)C2(C)C (stereo unspecified)	/	9.6	/	/	/
Nc1ccc(-c2nc3ccc(C(=O)O)cc3s2)cc1	-8.8	4.0	54.4*	8.3	/
Cc1ccc2nc(-c3ccc(SCC(=O)N4CCc5ccccc54)nc3)[nH]c2c1	1.3	1.9	14.0	2.7	7.7
CN(C)CCNc1oc(-c2ccccc2F)nc1C#N	19.3	/	15.8	-8.0	145.3*
CCN(CC)CCCNc1oc(/C=C/c2ccccc2)nc1C#N	8.4	0.3	28.0	0.8	+
O=C(Nc1nncs1)Oc1ccccc1	28.0	3.3	7.5	-6.2	0.3
Cc1ccc(Nc2cc(-c3ccccc3)nc3ncnn23)cc1	31.0	17.9	1.5	-1.2	-19.8
CC=CC=CC(=O)N1CC2(CC(c3cccc(NC(=O)C(C)=CC)c3)=NO2)CC1C(N)=O (stereo unspecified)	/	8.3	/	/	/
CN1/C(=C/C(=O)C2CCC2)Sc2ccccc21	-0.7	20.7	67.5*	2.9	1.9
COc1cc(/C=N/N(C)C)cc(Br)c1O	12.8	/	32.3*	-8.0	2.5
CC(C)Cn1cc(C(=O)N2CCC(C)CC2)c2c3ccccc3n(C)c2c1=O	-1.0	0.9	9.0	-3.7	25.8
CCCn1c(=O)c2c(C(F)(F)F)cc(-c3ccco3)nc2n(CCC)c1=O	35.5	1.8	5.0	1.8	9.7
Cc1nn(-c2ccc(F)cc2)c(Cl)c1C=NNC(=O)c1cccc(S(=O)(=O)N2CCCC2)c1	/	-0.3	/	/	/
C(=NNc1ccccc1)c1nc2ccccc2s1	/	4.7	/	/	/
SMILES	DUSP3 inh	Mtb hypoxia rep	GDH-TPI counter	Mtb betalactam	Mtb FBA inh
O=C(N/N=C/c1c(O)ccc2ccccc12)c1ccc(Br)o1	57.1*	/	10.0	11.9	-0.8
COCCNc1c2c(c(C#N)c3nc4ccccc4n13)CCCC2	-24.6	8.2	10.6	58.4	11.2
Cc1ccc2oc(-c3cccc(NC(=O)Cc4cccs4)c3)nc2c1	12.3	-14.3	7.4	-0.5	4.2
COC(=O)c1cccc(C23CC4(C2)C(CN(Cc2cccnc2)C4c2ccccc2)C3c2ccc(Cl)nc2)c1 (stereo unspecified)	/	-7.6	/	/	/
COc1cc(/C=C2\SC(=O)N(CCNC(=O)c3c(C)noc3C)C2=O)cc(OC)c1OC	/	-0.8	30.7*	1.9	1.2
CC(=O)Nc1ccc(/C(C)=N/NC(=O)c2ccc(COc3ccccc3Cl)o2)cc1	/	/	31.0*	4.2	2.6
Cc1ccc(C2CC(c3ccccc3C)n3nc(N)nc3N2)cc1 (stereo unspecified)	22.0	/	-8.9	2.5	3.3
COc1ccccc1-c1nc(C#N)c(NCCCn2ccnc2)o1	28.8	12.5	5.6	-7.1	+
C=C(C)Cn1c(SCC(=O)NN=Cc2ccccc2)nc2ccccc2c1=O	/	2.0	/	/	/
